According to PubChem BioAssay AID488969 (Vanderbilt High Throughput Screening Facility, 2010):
In all, about 110,000 compounds were measured (“z-score”: median about -0.1, highest 2% from about 2 on). Only a selection was taken, and the highest values are over-represented in it overall. Calls of active or inactive are those of the source.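 How the source made its calls: active means z-score in the third read window above 3 or below -3; inactive means the rest.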

target: Metabotropic glutamate receptor 8 (Rattus norvegicus) (UniProt P70579); experiment: mGluR8 Gi/Go-coupled signaling modulation – cell-based, rat, thallium flux, HTS, primary screen (AID 488969); conditions: HEK293 rat mGluR8, GIRK (G protein-gated inwardly rectifying potassium channel) thallium flux, FluoZin2; at 10 µM; stronger effect = higher value
Sequence (P70579 whole entry, looked up): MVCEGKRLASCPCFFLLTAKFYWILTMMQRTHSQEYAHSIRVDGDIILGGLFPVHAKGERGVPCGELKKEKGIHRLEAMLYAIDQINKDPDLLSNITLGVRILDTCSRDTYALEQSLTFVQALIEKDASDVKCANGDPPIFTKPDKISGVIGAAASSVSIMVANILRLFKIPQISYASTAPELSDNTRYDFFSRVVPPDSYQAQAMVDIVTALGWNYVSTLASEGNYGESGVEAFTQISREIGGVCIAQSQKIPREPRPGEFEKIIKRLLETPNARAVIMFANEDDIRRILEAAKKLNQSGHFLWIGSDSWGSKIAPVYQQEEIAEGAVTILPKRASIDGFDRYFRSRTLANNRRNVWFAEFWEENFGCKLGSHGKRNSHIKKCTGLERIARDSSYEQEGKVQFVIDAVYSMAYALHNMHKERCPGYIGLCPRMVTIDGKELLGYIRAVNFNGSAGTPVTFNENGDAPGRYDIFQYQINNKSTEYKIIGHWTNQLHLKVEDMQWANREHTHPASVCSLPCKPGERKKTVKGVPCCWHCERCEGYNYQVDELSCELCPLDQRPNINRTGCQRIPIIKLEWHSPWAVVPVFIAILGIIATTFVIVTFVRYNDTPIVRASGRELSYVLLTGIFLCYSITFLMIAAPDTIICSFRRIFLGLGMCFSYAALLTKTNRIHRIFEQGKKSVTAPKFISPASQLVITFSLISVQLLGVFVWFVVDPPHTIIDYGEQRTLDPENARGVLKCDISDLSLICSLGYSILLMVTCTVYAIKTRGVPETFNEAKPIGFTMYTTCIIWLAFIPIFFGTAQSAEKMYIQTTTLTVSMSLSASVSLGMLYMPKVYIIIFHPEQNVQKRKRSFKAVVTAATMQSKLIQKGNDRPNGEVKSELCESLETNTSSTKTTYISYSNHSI

| SMILES | z-score |
| --- | --- |
| O=P(OCC(F)(F)C(F)F)(N1CCCCC1)N1CCCCC1 | -0.0155 |
| O=C(COC(=O)Cc1ccccc1)NC12CC3CC(CC(C3)C1)C2 | -0.0902 |
| COC(=O)C(O)(c1ccc(NC(=S)NC(=O)c2ccccc2)cc1)C(F)(F)F (centres undefined) | 0.443 |
| C[N+]1=C(/C=C/Nc2ccccc2)C(C)(C)c2ccccc21 | -1.45 |
| N=c1c[n+](CC23CC4CC(CC(C4)C2)C3)[n-]o1 | 2.09 |
| CCCCn1c(O)c(C(C)=NCCCN(C)C)c(=O)[nH]c1=O | 0.319 |
| O=C(c1cc2ccccn2n1)N1CCC2(CC1)OCCO2 | 4 (active) |
| Cc1cc(C=C2C(=O)NC(=S)NC2=O)c(C)n1-c1ccc2c(c1)OCO2 | -0.495 |
| CCCCCCCC(=O)NC(Oc1ccccc1[N+](=O)[O-])C(Cl)(Cl)Cl (centres undefined) | 0.238 |
| CCn1c(P(C)(=O)O)nc2ccccc21 | -0.338 |
| COc1ccc(C2NCc3ccccc3-n3cccc32)cc1 (centres undefined) | 2.1 |
| CCOc1ccc(-n2c(O)c(C=NCCCn3ccnc3)c(=O)[nH]c2=O)cc1 | 0.0171 |
| CCCCN1C(=N)C(CC)(CC)C(=O)NC1=O | -0.0121 |
| CCOC(=O)c1c(C)n(CCOC)c2ccc(O)cc12 | 0.821 |
| CC(=NCC1CCCO1)c1c(O)n(-c2ccccc2)c(=O)[nH]c1=O (centres undefined) | 0.0257 |
| Cc1[nH]c2c(Cl)cccc2c1CCN | 0.371 |
| O=[N+]([O-])c1ccc(C2[C@H]3C(c4ccccc4)=NC4(CCCCC4)N23)cc1 (some centres undefined) | -0.0546 |
| CC1=NN(c2ccccc2)C(=O)C1/C=C1\C(=O)NC(=O)N(c2cc(C)cc(C)c2)C1=O (centres undefined) | -0.0364 |
| CCN1CC=C(c2c[nH]c3ccccc23)CC1 | 2.05 |
| Cc1cc(C)nc(NC2=NCCS2)n1 | 0.179 |
| CC1CCC(NCCc2ccc3c(c2)OCO3)CC1 (centres undefined) | 0.00241 |
| CC(=O)Nc1ccc(OC(=O)c2ccccc2N)cc1 | 0.06 |
| Cc1[nH]c2ccccc2c1CCCNC1CCCCC1 | 0.385 |
| Cc1ccccc1C(O)(Cc1ccccc1)C1CN2CCC1CC2 (centres undefined) | -0.323 |

| SMILES | z-score |
| --- | --- |
| O=[N+]([O-])c1cc2c(cc1CNCCc1ccc3c(c1)OCO3)OCO2 | 0.309 |
| c1ccc2c(CNC3CCCCC3)c[nH]c2c1 | 4.16 (active) |
| CCOc1cc(C2NCc3ccccc3-n3cccc32)ccc1O (centres undefined) | 1.71 |
| CCC(C)C1N=C(c2ccccc2)c2cc(Cl)ccc2N(CC(=O)NCc2ccco2)C1=O (centres undefined) | -0.0258 |
| O=C(c1ccccc1F)c1cn(CC(=O)N2CCCCC2)c2ccccc12 | -0.152 |
| CCOC(=O)C1=C(NC(=S)NC(=O)c2ccccc2)c2ccccc2CC12CCCC2 | 2.46 |
| CCCNS(=O)(=O)c1ccc(OCC(=O)N2CCN(Cc3ccc4c(c3)OCO4)CC2)cc1 | -0.266 |
| O=C1C2CCCN2C(c2ccc(Cl)cc2)N1c1ccccn1 (centres undefined) | 2.77 |
| CCCCCn1c(=O)c(C(=O)NCc2ccncc2)c(O)c2ccccc21 | -1.2 |
| C=C1N2CCC(CC2)C1(O)c1ccc(C)cc1 (centres undefined) | -0.123 |
| CCCCCn1c(=O)c(C(=O)Nc2c(C)n(C)n(-c3ccccc3)c2=O)c(O)c2ccccc21 | -0.252 |
| COC(=O)C(O)(c1ccc(N=Cc2ccccc2O)c(C)c1)C(F)(F)F (centres undefined) | 0.286 |
| Cn1cccc1CNCCc1ccccc1 | 6.88 (active) |
| CCC(=NCCCN(CC)CC)c1c(O)n(C2CCCCC2)c(=O)[nH]c1=O | -0.25 |
| CCOc1ccc(N=Cc2c(O)n(C(C)(C)C)c(=O)[nH]c2=O)cc1 | -0.283 |
| COc1ccc(-n2c(=O)[nH]c3ccccc3c2=O)cc1 | 0.343 |
| S=C1CN=C(c2ccccc2Cl)c2cc(Cl)ccc2N1 | 14.6 (active) |
| Cn1cccc1/C=C1\C(=O)NC(=O)N(CCC2=CCCCC2)C1=O | -0.117 |
| CC(NC1CCCCC1)C(O)C12CC3CC(CC(C3)C1)C2 (centres undefined) | 2.39 |
| CN(C(=O)Oc1ccc(Cl)c2cccnc12)c1ccccc1 | -0.251 |
| CCN1CCN(CC(=O)c2c(C)n(Cc3ccccc3)c3ccc(OC)cc23)CC1 | 0.191 |
| Cc1ccc(OP(=O)(NCc2ccccc2)Oc2ccc(C)cc2)cc1 | -0.00664 |
| N#CC1=C(N)Oc2c(c(=O)oc3ccccc23)C1c1ccncc1 (centres undefined) | -0.0723 |
| CCN(c1ccc(C(O)(C(=O)OC)C(F)(F)F)cc1)S(=O)(=O)c1ccc(C)cc1 (centres undefined) | 1.21 |

| SMILES | z-score |
| --- | --- |
| CCOC(=O)C(O)(c1ccc(N(CC)S(=O)(=O)c2ccc(C)cc2)cc1)C(F)(F)F (centres undefined) | 2.37 |
| COc1ccc(CCNC(=O)COC(=O)Cc2ccccc2)cc1 | -0.0964 |
| CCOc1ccc(CC2C(=O)NC(=O)N(c3ccc(CC)cc3)C2=O)cc1 (centres undefined) | -0.531 |
| CCN1CCN(c2nc3c(c(=O)[nH]2)CCCC3)CC1 | -0.0782 |
| c1ccc2c(CCNCc3ccc4c(c3)OCO4)c[nH]c2c1 | 2.19 |
| CCOc1ccc(Br)c(C2(O)CC(C)N(C)CC2C)c1 (centres undefined) | 2.44 |
| O=C(CN1CCOCC1)c1cccc2ccccc12 | -0.17 |
| O=C(c1ccc2c(c1)ncn2C1CCCCCC1)N1CCC2(CC1)OCCO2 | -0.0497 |
| CC1(C)CN2C(c3ccc(Cl)cc3)N2C1 (centres undefined) | 0.161 |
| Cc1ccc(-n2c(/C=C/c3ccc4c(c3)OCO4)nc3ccccc3c2=O)cc1 | -0.143 |
| COc1cc(-n2c(=S)[nH]c3ccccc3c2=O)c(Cl)cc1Cl | 6.65 (active) |
| CCOC(=O)c1c(C)n(CCN2CCN(C)CC2)c2ccc(OC)cc12 | 1.21 |
| COc1ccc(CCN(C)Cc2c(F)cccc2F)cc1OC | 0.419 |
| N#Cc1cc2c(nc1SCC(=O)Nc1cc(Cl)ccc1Cl)C1CCN2CC1 | -1.88 |
| CN1CCC(N(C)c2nc(-c3ccccc3)nc3ccccc23)CC1 | 0.199 |
| OC(Cc1ccccc1)(c1ccccc1)C1CN2CCC1CC2 (centres undefined) | 2 |
| Cc1ccc(-c2nc(N(C)C3CCN(C)CC3)c3ccccc3n2)cc1 | 2.91 |
| O=c1[nH]c(=O)n(C2CCCCCC2)c(O)c1C=NC1CCN(Cc2ccccc2)CC1 | -0.182 |
| CCS(=O)(=O)N1CCCC(C(=O)N2CCC3(CC2)OCCO3)C1 (centres undefined) | 0.0065 |
| CC(C)Oc1cc(-n2c(=S)[nH]c3ccccc3c2=O)c(Cl)cc1Cl | 12.9 (active) |
| O=C(CN1C(=O)CN=C(c2ccccc2Cl)c2cc(Cl)ccc21)NCc1ccco1 | 2.98 |
| CN1CCCC1C(O)(c1ccccc1)c1ccccc1 (centres undefined) | -0.0177 |
| O=C(NC(Oc1ccccc1)C(Cl)(Cl)Cl)c1ccccc1 (centres undefined) | -0.149 |
| CN1/C(=C\C=C\C2=[N+](C)c3ccc4ccccc4c3C2(C)C)C(C)(C)c2ccccc21 | 5.85 (active) |

| SMILES | z-score |
| --- | --- |
| CNC(=O)OCCc1n(C)cc[n+]1C | -0.193 |
| CSCc1nnc2n1-c1ccc(Cl)cc1C(c1ccccc1)=NC2 | -0.724 |
| CC12CN3CC(C)(CN(C1)C3c1ccco1)C2=O (centres undefined) | 0.289 |
| O=C(c1ccccc1F)c1cn(Cc2ccccc2)c2ccccc12 | -0.253 |
| Cc1ccc(N(C)C(=O)Oc2ccc(C(=O)c3ccc(Cl)cc3)cc2)cc1 | 0.23 |
| O=C1NC(=O)N(c2ccc3c(c2)OCO3)C(=O)/C1=C/c1ccc(N2CCCCC2)o1 | -0.618 |
| CC1(C)CN=C(Nc2ccc(F)c(F)c2)S1 | -0.117 |
| CCOC(=O)C1C2NC(=O)N(Cc3ccccc3)C1(C)Oc1c(OC)cccc12 (centres undefined) | 0.0221 |
| COc1ccccc1N(CC(=O)NC1CCCCC1)C(=O)c1cnn(C(C)C)c1 | 0.21 |
| CN(C)C(=O)Oc1ccc(OC(=O)N(C)C)cc1 | 0.415 |
| CCCCCCCSc1cc(OC)c(CCNC)cc1OC | 2.15 |
| CCCCCSc1cc(OC)c(CCNC)cc1OC | 0.115 |
| O=c1[nH]c2ccccc2c(=O)n1-c1cccc(Cl)c1 | -0.0839 |
| CC/C(=N\Nc1ccccc1)c1c(O)n(C)c(=O)n(C)c1=O | -0.0457 |
| CCN(CC)c1ccc(N=Cc2c(O)n(-c3ccc(Cl)cc3)c(=O)[nH]c2=O)cc1 | 0.126 |
| COCCCn1c(-c2ccc(OC)cc2)cc(C(=O)NC2CCCCCCC2)c1C | -0.648 |
| Clc1cccc(N2CCNCC2)c1Cl | 0.654 |
| CCCCN1C(=O)NC(=O)/C(=C/c2cnc(SC)nc2)C1=O | -0.221 |
| CON(C)C(=O)Nc1ccc(Cl)cc1 | 0.516 |
| CCC(C)N1C(=O)/C(=C/c2ccc3c(c2)CCN3CCCCl)C(=O)NC1=S (centres undefined) | -0.358 |
| Cc1nn(C2CCOC(C)(C)C2)c2c1C(c1ccc(OC(C)C)cc1)SCC(=O)N2 (centres undefined) | -0.843 |
| CCC(C)N1C(=O)/C(=C\c2ccc(N3CCCCCC3)cc2)C(=O)NC1=S (centres undefined) | -0.384 |
| COc1cc2[nH]c(=O)n(-c3ccccc3)c(=O)c2cc1OC | -0.252 |
| c1ccc(CNCCc2ccc3c(c2)OCO3)nc1 | -0.496 |

| SMILES | z-score |
| --- | --- |
| CC12CCCCC1=[N+]([O-])CN2O (centres undefined) | 0.377 |
| C1=C(c2c[nH]c3ccccc23)CCNC1 | 1.29 |
| Fc1ccc(NC2=NCCS2)cc1Cl | 4.82 (active) |
| Cc1cccc(N2C(=O)NC(=O)/C(=C\c3cccn3-c3ccc(Cl)cc3)C2=O)c1 | -0.0172 |
| CN(C)CC1CSCCC1(O)c1ccccc1 (centres undefined) | 0.409 |
| Cc1ccc(Cc2c(C)nc3nc(SCC(=O)N4CCC5(CC4)OCCO5)nn3c2C)cc1 | -0.0184 |
| CCS(=O)(=O)N1CCC(C(=O)N2CCC3(CC2)OCCO3)CC1 | 0.00257 |
| Cc1nn(Cc2ccccc2)c(C)c1C=C1C(=O)NC(=O)NC1=O | 2.1 |
| O=C1CN=C(c2ccccc2)c2ccccc2N1Cc1ccc(C(F)(F)F)cc1 | 0.646 |
| Cc1ccc(C(O)(C(=O)NNC(=O)CN2CCN(C)CC2)c2ccc(C)cc2)cc1 | -0.00637 |
| Clc1ccc2c(c1)C(c1ccccc1Cl)=NCc1nnc(N3CCN(CCSc4ccccc4)CC3)n1-2 | -0.487 |
| CC/C(=N\Nc1cccc2ccccc12)c1c(O)[nH]c(=O)[nH]c1=O | -0.114 |
| CCN(CC)Cc1c[nH]c2ccccc12 | -0.122 |
| C=CCOC(=O)C1=C(C)OC(N)=C(C(=O)OCC)C12C(=O)N(CC(N)=O)c1ccccc12 (centres undefined) | -0.605 |
| CC1=NN(c2ccccc2)C(=O)C1/C=C1/C(=O)NC(=O)N(c2cccc(C)c2)C1=O (centres undefined) | -0.395 |
| Nc1c(C(=O)OCc2ccccc2)c2nc3ccccc3nc2n1Cc1cccs1 | 0.248 |
| Cc1cc(C=C2C(=O)N(C)C(=S)N(C)C2=O)c(C)n1C1CCCCC1 | -0.45 |
| Cc1nn(Cc2ccccc2)c(C)c1C=C1C(=O)NC(=S)NC1=O | -0.287 |
| COc1ccc(C2NCc3ccc4c(c3-n3cccc32)OCO4)cc1O (centres undefined) | 2.45 |
| CCN1C(=O)C(=C/C=C/c2ccco2)C(=O)N(CC)C1=S | -0.628 |
| C=CCn1c(O)c(/C=C2/C=CC=N2)c(=O)[nH]c1=O | -0.219 |
| CC(C)CCn1c(=O)c(C(=O)Nc2ccccc2S(N)(=O)=O)c(O)c2ccccc21 | 2 |
| O=C(NC(Cc1ccccc1)C(=O)N1CCC2(CC1)OCCO2)C1CCCCC1 (centres undefined) | 0.317 |
